Holding throughout (design): scale not given: direction of the effect not stated beside the values
Test [1] deals with Protein translocase subunit SecA (Escherichia coli (strain K12)) (UniProt P10408). In words: Assay to Identify E. coli SecA ATPase Inhibitors. The format is functional. Particulars: 30 µM.
In test [2] the target is T1, Ubiquitin-activating enzyme e1, putative (Leishmania donovani (strain BPK282A1)) (UniProt E9BSI1).
T1 sequence (whole entry): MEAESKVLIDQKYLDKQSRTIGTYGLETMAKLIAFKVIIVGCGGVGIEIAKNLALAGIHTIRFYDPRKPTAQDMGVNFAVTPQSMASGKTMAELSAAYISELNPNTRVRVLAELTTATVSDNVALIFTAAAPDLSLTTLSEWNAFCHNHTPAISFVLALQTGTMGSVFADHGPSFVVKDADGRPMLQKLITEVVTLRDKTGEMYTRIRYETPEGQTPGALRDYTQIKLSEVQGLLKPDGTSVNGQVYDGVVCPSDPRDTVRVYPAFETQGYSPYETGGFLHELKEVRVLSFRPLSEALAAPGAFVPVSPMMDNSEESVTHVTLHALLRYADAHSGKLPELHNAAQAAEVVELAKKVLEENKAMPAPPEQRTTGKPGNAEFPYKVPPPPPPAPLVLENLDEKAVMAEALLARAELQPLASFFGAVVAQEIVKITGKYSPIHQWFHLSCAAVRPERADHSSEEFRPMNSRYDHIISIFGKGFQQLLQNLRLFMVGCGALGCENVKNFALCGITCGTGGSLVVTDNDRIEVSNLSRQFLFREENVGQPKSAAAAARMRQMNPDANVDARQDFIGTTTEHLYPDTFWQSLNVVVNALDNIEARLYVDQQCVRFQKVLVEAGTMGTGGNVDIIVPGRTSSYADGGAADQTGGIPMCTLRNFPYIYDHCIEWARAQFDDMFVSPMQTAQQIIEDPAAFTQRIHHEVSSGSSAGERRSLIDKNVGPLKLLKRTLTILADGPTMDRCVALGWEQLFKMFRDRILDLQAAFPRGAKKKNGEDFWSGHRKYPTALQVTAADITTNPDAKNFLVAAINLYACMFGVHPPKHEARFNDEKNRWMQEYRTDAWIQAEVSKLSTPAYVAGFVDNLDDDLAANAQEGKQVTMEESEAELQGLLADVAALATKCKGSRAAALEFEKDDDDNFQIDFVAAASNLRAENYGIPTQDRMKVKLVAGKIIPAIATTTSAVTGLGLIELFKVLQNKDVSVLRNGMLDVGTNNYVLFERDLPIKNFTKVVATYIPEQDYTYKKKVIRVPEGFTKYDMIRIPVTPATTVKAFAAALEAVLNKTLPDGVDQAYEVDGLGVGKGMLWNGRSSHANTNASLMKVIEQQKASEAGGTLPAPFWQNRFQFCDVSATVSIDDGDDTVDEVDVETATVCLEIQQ
In words: Leishmania donovani Ubiquitin Activating Enzyme (LdE1). The format is functional. Conditions: 30 µM.

Test [3] deals with AMP-activated protein kinase, AMPK (Homo sapiens) (UniProt P54646+O43741+P54619+Q9UGJ0+Q9Y478+Q13131+Q9UGI9). In words: AMP-dependent Kinase enzyme assay. An in vitro enzyme assay that detects ADP turnover that is directly proportional to AMPK activity. This uses naive AMPK that is activated during the assay with MK-8722. The format is functional. Particulars: 30 µM.
Test [4] has as its target Sialic acid-binding Ig-like lectin 9 (Homo sapiens) (UniProt Q9Y336). In words: Hs-Siglec9 ALPHAscreen SOP 20170721. Conditions: 10 µM. (Bead proximity is the source of the signal in Alpha formats.)
The test system of a further test is Trypanosoma cruzi. The experiment in a line: Trypanosoma cruzi phosphomannomutase and mannose-1-phosphate guanylyltransferase assay. The format is functional. Particulars: 10 µM.
Test [5] has as its target T2, Arginase-2, mitochondrial (Homo sapiens) (UniProt P78540).
T2 sequence (whole entry): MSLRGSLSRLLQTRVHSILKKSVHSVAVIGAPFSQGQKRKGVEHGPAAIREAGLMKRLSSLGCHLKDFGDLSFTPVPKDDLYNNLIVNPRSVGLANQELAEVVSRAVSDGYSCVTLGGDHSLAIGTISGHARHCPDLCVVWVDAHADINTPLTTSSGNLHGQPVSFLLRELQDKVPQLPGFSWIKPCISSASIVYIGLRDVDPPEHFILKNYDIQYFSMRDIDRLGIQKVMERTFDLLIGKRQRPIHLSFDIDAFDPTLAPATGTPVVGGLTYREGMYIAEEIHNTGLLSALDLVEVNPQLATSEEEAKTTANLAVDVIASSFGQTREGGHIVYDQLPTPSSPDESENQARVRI
In words: in vitro enzyme assay to detect the production of urea directly proportional to the activity of Arginase II. Further: in the data most compounds retested in dose-response had high values. The format is functional. Particulars: 33.3 µM.

In test [6] the target is T3, Proteasome subunit beta (Trypanosoma cruzi) (UniProt O96673).
T3 sequence (whole entry): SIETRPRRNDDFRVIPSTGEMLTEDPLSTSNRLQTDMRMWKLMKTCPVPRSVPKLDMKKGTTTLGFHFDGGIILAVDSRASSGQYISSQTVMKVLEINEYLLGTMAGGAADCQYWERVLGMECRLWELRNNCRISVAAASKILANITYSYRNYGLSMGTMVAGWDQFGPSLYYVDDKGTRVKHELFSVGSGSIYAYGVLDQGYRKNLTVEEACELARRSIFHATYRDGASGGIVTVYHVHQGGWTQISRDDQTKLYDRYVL
In words: Trypanosoma cruzi proteasome chymotrypsin-like activity (TcProtChymo) assay. Further: in the data most compounds retested in dose-response had high values. The format is functional. Particulars: 9.37 µM.

For a further test, the species on record is Homo sapiens. In words: To identify inhibition of the IFN signalling (Jak-Stat) pathway via expression of an eGFP reporter gene under the control of an IFN-stimulated response element (ISRE) containing MxA promoter. It counts as functional. Conditions: 30 µM.
Test [7] concerns the target T4, Tyrosyl-tRNA synthetase, putative (Trypanosoma cruzi (strain CL Brener)) (UniProt Q4DSP6).
T4 sequence (whole entry): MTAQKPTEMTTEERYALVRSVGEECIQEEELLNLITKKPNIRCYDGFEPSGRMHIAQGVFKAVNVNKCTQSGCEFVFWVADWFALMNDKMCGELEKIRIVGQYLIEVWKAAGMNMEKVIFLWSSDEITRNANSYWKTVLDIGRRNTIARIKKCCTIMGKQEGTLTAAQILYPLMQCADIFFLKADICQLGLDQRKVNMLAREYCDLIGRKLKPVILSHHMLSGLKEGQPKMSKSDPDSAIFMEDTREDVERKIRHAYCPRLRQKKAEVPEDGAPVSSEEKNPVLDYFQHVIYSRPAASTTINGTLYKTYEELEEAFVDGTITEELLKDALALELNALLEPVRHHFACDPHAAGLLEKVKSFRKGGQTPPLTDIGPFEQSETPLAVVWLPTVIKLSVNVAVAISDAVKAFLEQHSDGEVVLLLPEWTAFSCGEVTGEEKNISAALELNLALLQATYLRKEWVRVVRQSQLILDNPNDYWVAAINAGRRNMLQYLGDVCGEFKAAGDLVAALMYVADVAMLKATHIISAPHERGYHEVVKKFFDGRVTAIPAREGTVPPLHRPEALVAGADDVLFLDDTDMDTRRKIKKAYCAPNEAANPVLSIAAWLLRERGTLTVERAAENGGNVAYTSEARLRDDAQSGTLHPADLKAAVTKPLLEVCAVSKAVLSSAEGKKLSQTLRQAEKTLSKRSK
The experiment in a line: Trypanosoma cruzi tyrosyl tRNA synthetase (TcYRS) _High Tyrosine SOP. Further: in the data most compounds retested in dose-response had high values. The format is functional. Conditions: 30 µM.

Test [8] deals with T4, Tyrosyl-tRNA synthetase, putative (Trypanosoma cruzi (strain CL Brener)). In words: Trypanosoma cruzi tyrosyl tRNA synthetase (TcYRS) SOP. The format is functional. Conditions: 30 µM.
The target in test [9] is Chromo domain-containing protein 1 (Saccharomyces cerevisiae (strain ATCC 204508 / S288c) (Baker's yeast)) (UniProt P32657). In words: ScCHD-1 Enzyme Inhibition Assay. Further: in the data most compounds retested in dose-response had high values. The format is functional. Particulars: 30 µM.

For part of these data: Results with a measured potency or affinity are listed apart.

Sequence of Protein translocase subunit SecA (Escherichia coli (strain K12)) (P10408 whole entry): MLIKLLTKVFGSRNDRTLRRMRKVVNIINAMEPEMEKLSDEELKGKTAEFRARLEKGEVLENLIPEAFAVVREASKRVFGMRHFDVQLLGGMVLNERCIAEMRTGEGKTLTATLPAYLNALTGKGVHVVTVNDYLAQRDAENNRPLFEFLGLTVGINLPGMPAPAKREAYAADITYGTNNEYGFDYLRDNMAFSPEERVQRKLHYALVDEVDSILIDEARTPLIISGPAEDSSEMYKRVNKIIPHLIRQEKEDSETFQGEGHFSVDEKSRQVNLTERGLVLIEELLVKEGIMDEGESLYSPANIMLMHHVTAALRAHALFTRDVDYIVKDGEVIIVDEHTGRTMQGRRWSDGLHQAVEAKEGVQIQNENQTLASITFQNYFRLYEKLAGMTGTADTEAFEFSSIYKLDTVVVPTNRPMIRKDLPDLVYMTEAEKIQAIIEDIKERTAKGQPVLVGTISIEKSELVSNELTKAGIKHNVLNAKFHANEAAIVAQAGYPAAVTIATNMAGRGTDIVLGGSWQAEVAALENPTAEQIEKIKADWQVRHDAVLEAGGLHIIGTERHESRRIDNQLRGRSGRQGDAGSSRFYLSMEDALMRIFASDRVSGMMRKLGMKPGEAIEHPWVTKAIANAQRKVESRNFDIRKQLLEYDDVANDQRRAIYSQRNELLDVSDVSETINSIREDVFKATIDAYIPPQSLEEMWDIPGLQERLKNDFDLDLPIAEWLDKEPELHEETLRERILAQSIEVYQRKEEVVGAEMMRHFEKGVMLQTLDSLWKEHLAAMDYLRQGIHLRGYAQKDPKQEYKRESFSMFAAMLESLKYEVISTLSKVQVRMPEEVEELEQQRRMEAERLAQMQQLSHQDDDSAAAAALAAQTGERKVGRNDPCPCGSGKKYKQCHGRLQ
Sequence of Chromo domain-containing protein 1 (Saccharomyces cerevisiae (strain ATCC 204508 / S288c) (Baker's yeast)) (P32657 whole entry, the tested form may be a part): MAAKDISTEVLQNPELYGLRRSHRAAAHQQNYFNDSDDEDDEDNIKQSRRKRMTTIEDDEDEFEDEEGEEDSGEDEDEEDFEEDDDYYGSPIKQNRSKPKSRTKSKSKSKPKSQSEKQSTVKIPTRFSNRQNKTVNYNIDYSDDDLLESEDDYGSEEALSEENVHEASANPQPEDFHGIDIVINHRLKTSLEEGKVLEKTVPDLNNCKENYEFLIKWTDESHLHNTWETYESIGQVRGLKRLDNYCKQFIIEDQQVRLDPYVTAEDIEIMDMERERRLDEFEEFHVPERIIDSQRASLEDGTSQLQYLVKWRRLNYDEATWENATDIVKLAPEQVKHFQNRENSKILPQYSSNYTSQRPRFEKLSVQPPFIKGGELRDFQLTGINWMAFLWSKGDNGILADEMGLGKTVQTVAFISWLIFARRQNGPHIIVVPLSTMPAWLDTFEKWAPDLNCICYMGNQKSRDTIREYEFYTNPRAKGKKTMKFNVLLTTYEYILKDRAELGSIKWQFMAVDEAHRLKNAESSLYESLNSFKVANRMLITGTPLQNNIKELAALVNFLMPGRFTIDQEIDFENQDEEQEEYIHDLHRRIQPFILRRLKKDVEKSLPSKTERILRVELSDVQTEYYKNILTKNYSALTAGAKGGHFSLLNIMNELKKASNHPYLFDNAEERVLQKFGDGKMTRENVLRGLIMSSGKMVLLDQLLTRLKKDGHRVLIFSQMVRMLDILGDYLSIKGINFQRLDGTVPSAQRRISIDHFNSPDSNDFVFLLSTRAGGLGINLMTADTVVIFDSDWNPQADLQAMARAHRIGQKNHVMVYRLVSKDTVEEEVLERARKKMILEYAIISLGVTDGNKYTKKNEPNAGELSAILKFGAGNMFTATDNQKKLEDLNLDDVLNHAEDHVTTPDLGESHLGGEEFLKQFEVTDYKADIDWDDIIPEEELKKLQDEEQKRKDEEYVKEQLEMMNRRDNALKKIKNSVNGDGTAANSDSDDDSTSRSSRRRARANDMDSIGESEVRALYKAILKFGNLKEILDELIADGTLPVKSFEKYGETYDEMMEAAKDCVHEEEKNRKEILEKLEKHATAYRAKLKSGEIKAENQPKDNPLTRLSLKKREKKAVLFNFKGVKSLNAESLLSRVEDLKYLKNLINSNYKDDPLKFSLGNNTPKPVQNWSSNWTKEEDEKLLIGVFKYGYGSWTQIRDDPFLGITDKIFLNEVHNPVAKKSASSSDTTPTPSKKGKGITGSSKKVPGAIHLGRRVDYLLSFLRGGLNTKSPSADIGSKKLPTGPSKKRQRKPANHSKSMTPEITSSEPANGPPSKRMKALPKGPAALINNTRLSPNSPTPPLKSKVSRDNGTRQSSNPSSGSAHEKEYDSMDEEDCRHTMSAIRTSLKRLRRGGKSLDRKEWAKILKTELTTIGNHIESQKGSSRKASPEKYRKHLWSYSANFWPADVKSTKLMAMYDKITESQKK
Sequence of Sialic acid-binding Ig-like lectin 9 (Homo sapiens) (Q9Y336 whole entry): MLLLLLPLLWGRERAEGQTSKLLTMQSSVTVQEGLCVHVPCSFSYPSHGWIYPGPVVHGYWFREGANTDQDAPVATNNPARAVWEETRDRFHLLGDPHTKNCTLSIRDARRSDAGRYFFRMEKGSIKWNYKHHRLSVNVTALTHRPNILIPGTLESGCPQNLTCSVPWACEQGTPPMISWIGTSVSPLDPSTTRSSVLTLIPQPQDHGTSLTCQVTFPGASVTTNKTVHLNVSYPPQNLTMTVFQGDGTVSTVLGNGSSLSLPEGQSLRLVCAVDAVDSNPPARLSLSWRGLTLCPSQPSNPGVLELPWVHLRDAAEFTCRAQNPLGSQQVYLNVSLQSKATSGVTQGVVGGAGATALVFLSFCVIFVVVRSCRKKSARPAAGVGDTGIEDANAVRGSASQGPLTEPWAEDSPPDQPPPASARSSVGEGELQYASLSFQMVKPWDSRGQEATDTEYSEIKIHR

As to `CCN(CC)C(=O)c1nnc2ccc(N3CCOCC3)cc2n1`, the Percent Effect in [1] is -7.46%; in test [2] it was 9.33%; in test [3], -17.9%; in [4] it was 3.43%; with Trypanosoma cruzi, 7.27%; in test [5] it was -7.57%. The Percent Effect in [6] is 14.1%; in the test listed under Homo sapiens it was 11.4%; in test [7] it was 3.17%; in test [8] it was 12.8%; in [9], -14.1%.
Turning to `Cc1nc(C2CCCN2C(=O)c2cnns2)no1` (centres undefined), the Percent Effect in [1] was -3.1%; in test [2], 13.2%; in [3], 3.2%; in test [4] it was 4.23%; in the test on Trypanosoma cruzi it was -0.564%; in test [5], 9.96%. Also, the Percent Effect in test [6] is 12.9%; in the test listed under Homo sapiens, 3.69%; in [7] it was 5.39%; in test [8], 17.1%; in test [9] it was -6.62%.
Turning to `CS(=O)(=O)N1CCC(Oc2cnccn2)CC1`, the Percent Effect in test [1] is -2.51%; in [2], 10.4%; in [3] it was -2.43%; in test [4], 6.29%; in the test with Trypanosoma cruzi, 2.46%; in test [5] it was 1.94%. The Percent Effect was 14.1% in [6]; 7.55% in the test listed under Homo sapiens; 4.23% in test [7]; 11.5% in test [8]; -8.42% in test [9].
Turning to `CO[C@H]1CCN(Cc2cccc(C)n2)[C@@H]2CN(Cc3cccnc3)C[C@H]12`, the Percent Effect was -4.37% in [1]; 13.7% in [2]; -4.89% in test [3]; 7.4% in [4]; 12.3% with Trypanosoma cruzi; -3.99% in test [5]. In addition, the Percent Effect in test [6] was 15.5%; in the test listed under Homo sapiens it was 6.58%; in test [7], 5.21%; in [8], 6.17%; in [9], -8.06%.
Regarding `COCCOCc1cccc(NC(=O)N2CCCC2c2ccncc2)c1` (centres undefined), the Percent Effect is -2.97% in [1]; 13% in [2]; -3.58% in test [3]; 1.28% in test [4]; -4.02% with Trypanosoma cruzi; 1.9% in test [5]. For the same compound, the Percent Effect is 5.09% in [6]; 16.9% in the test filed under Homo sapiens; 6.67% in test [7]; 7.06% in test [8]; -20.8% in test [9].
As for `O=C(c1cscn1)N1C[C@@H]2[C@@H](C1)OCC(=O)N2CC1CCCC1`, the Percent Effect in test [1] is -1.51%; in [2], -54.5%; in [3], 1.15%; in [4], 6.36%; in the test with Trypanosoma cruzi, -5.01%; in [5] it was -8.28%. Besides, the Percent Effect in test [6] is 16.5%; in the test filed under Homo sapiens, 0.71%; in [7], -87.1%; in test [8], -147%; in test [9], -3.29%.
With `O=C(O)c1cc(S(=O)(=O)Nc2ccc(Cl)cc2)cc2c1OCCO2`, the Percent Effect in [1] was -4.18%; in test [2], -8.86%; in test [3], 4.72%; in test [4] it was 2.13%; in the test on Trypanosoma cruzi it was -2.97%; in test [5] it was 4.09%. Moreover, the Percent Effect is 8.75% in test [6]; -2.12% in the test filed under Homo sapiens; -18.8% in test [7]; -15.2% in [8]; -21.4% in [9].
On to `COc1cc(C(=O)Nc2c(C)noc2C)ccc1C`, for which the Percent Effect was -3.57% in [1]; 17.7% in test [2]; 2.44% in [3]; 6.13% in [4]; 3.87% in the test on Trypanosoma cruzi; -4.56% in [5]. Moreover, the Percent Effect is 1.88% in test [6]; 18.6% in the test filed under Homo sapiens; 4.43% in [7]; 16.5% in [8]; -5.84% in test [9].
On to `CC(C)SCC(=O)N1CCc2c(nc(N(C)C)nc2N(C)C)C1`, for which the Percent Effect was -5.05% in test [1]; 13.3% in test [2]; -4.26% in test [3]; 19.7% in [4]; 6.52% with Trypanosoma cruzi; 5.73% in test [5]. The Percent Effect in test [6] is 13.8%; in the test listed under Homo sapiens, 10.8%; in test [7], 2.73%; in test [8] it was 8.64%; in [9], -8.15%.

These data come from ChEMBL document CHEMBL3988442, “University of Dundee, Small-Polar-MMV Screening Library” (2021).
